From PubChem BioAssay
Rows were chosen to be rich in hits. Some 6.8% of all compounds tested hit in one or more screens of this group.
T cruzi growth-1: T. cruzi intracellular proliferation inhibitors, primary screen, cell-based, beta-gal Tulahuen parasites, NIH3T3 host, luminescence; 5.9% of 77,000 active; AID 624255, 2012; inhibition, % at 8.34 µM; T. cruzi beta-gal in NIH3T3, GalScreen luminescence, 90 h;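 active = mean inhibition above about 93%, with at least 55% of replicates each passing it, limit read from the data, passing the limit was not always enough; inconclusive = only one of those two conditions holds; inactive = neither condition holds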
C diff growth: C. difficile growth inhibitors, primary screen, HTS; Clostridium difficile clinical isolate growth, OD600, 24 h; stronger effect = lower value; 0.25% of 86,000 active; growth activity, negative = inhibition, % at 16 µg/mL (by protocol);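 active = mean growth activity at or below -80% and every replicate also at or below -80%; inconclusive = mean at or below -80% but some replicate above -80%; inactive = mean growth activity above -80%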;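 also: 0% = DMSO wells and -100% = levofloxacin 16 µg/mL wells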
Pf Dd2 growth: P. falciparum Dd2 growth inhibitors, primary screen, SYBR Green fluorescence, single dose replicates. 72 h; stronger effect = lower value. activity change, % at 10 µM. 2.3% of 94,000 active; in the data active = activity change below about -80%; inconclusive = no clear call, values can overlap the other calls
T cruzi growth-2: T. cruzi intracellular proliferation inhibitors, confirmation, cell-based, NIH3T3 host, beta-gal parasite, luminescence, cherry-pick; shares compounds with T cruzi growth-1; T. cruzi beta-gal in NIH3T3, GalScreen luminescence, 90 h; inhibition, % at 8.35 µM; 72% of 5,600 active;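 active = mean replicate inhibition above about 95% and at least 55% of replicates individually reaching it, limit read from the data; inconclusive = only one of the two criteria is met; inactive = neither criterion is met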
T cruzi growth-3: inhibitors of intracellular T. cruzi replication, confirmation, NIH3T3 host cells, beta-gal parasites, cherry-pick, set 2; shares compounds with T cruzi growth-1; T. cruzi beta-gal in NIH3T3, GalScreen luminescence, 90 h; inhibition, % at 2.09 µM; 21% of 5,600 active; AID 651740, 2012;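 active = mean inhibition above about 95%, with at least 55% of replicates also reaching it, limit read from the data; inconclusive = meets just one of the two conditions; inactive = meets neither condition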;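 also: plate controls were neutral control median for no effect and positive control median for full effect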
3T3 cytotox: cytotoxicity in mouse NIH/3T3 fibroblasts, confirmation, cytotoxicity control for T. cruzi proliferation inhibitor project, cell-based, cherry-pick, single point. NIH/3T3 viability, CellTiter-Glo ATP luminescence, 90 h. cytotoxicity (signal decrease), % at 8.35 µM. 14% of 5,600 active. AID 651742, 2012. shares compounds with T cruzi growth-1;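 active = mean signal decrease across replicates above about 35% based on untreated-well scatter, with enough replicates individually passing, limit read from the data; inconclusive = no rule stated though some were filed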;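 also: 0% = median of neutral control wells and 100% = median of positive control wells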
NIH3T3 tox 2: NIH/3T3 fibroblast cytotoxicity, confirmation, cytotoxicity control, cell-based, cherry-pick, single point, set 2 | 56% of 5,600 active | NIH/3T3 viability, CellTiter-Glo ATP luminescence, 90 h | shares compounds with T cruzi growth-1 | inhibition, % at 24.9 µM;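 active = mean loss of cell viability signal at or above a set limit, and enough replicates individually reaching it; inconclusive = meets only the mean limit or only the replicate share; inactive = meets neither condition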;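 also: 0% = median of neutral control wells and 100% = median of positive control wells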
An asterisk follows results filed as active; ? = inconclusive; · = no result given.

SMILES | T cruzi growth-1 | C diff growth | Pf Dd2 growth | T cruzi growth-2 | T cruzi growth-3 | 3T3 cytotox | NIH3T3 tox 2
COCC(=O)N1CC2(C1)CN(C(=O)Nc1ccccc1F)[C@H](CO)c1c2c2ccc(OC)cc2n1C | · | · | -10 | · | · | · | ·
COc1ccc(NC(=O)Nc2cccc3c2O[C@@H](CN(C)S(=O)(=O)c2cccs2)[C@H](C)CN([C@H](C)CO)C3=O)cc1 | 15 | 0 | -13 | · | · | · | ·
COc1cccc(-c2cn(CC[C@@H]3CC[C@@H](NC(C)=O)[C@H](CO)O3)nn2)c1 | -113 | -7 | -9 | · | · | · | ·
C[C@@H]1CCCCO[C@@H](CN(C)Cc2ccc3c(c2)OCO3)[C@@H](C)CN([C@@H](C)CO)C(=O)c2cc(NC(=O)Nc3ccc4c(c3)OCO4)ccc2O1 | 87 | · | -18 | · | · | · | ·
C[C@@H]1CCCCO[C@@H](CN(C)S(=O)(=O)c2cn(C)cn2)[C@@H](C)CN([C@H](C)CO)C(=O)c2cc(NS(=O)(=O)c3ccccc3)ccc2O1 | -21 | 7 | 28 | · | · | · | ·
C[C@H]1CN([C@@H](C)CO)C(=O)c2cc(/C=C/c3ccccc3)cnc2O[C@H]1CN(C)C(=O)Nc1ccccc1F | 101* | -5 | -28 | ? | 22 | 17 | 51*
C[C@H](CO)N1C[C@H](C)[C@@H](CN(C)C(=O)C2CCCCC2)Oc2ncc(/C=C/c3ccccc3)cc2C1=O | 113* | -10 | -89* | 112* | 68 | -41 | 1
O=C(Nc1cccc(F)c1)N1CCCCN2[C@H](C1)[C@@H](c1ccc(C#Cc3ccccc3)cc1)[C@@H]2CO | 78 | 3 | -10 | · | · | · | ·
C[C@H](CO)N1C[C@H](C)[C@H](CN(C)S(=O)(=O)c2ccccc2)OCCCC[C@H](C)Oc2ccc(NC(=O)Nc3ccc(F)cc3)cc2C1=O | 109* | -7 | -61 | 106* | 83 | 26 | ?
CCCC#Cc1ccc2c(c1)O[C@H](CN(C)Cc1ccc3c(c1)OCO3)[C@H](C)CN([C@@H](C)CO)S2(=O)=O | 128* | 15 | -79 | ? | 112* | 29 | 104*
CCC(=O)N(C)C[C@@H]1Oc2cc(C#CC3CCCC3)ccc2S(=O)(=O)N([C@@H](C)CO)C[C@H]1C | 82 | -25 | -63 | · | · | · | ·
CCCC#Cc1ccc2c(c1)O[C@@H](CN(C)S(=O)(=O)c1cccc(F)c1)[C@H](C)CN([C@H](C)CO)S2(=O)=O | 123* | 4 | -22 | 106* | 84 | 51* | 96*
COC(=O)C[C@@H]1CC[C@H]2[C@H](COc3ccc(NC(=O)NCc4ccccc4)cc3C(=O)N2C)O1 | -2 | 7 | 3 | · | · | · | ·
O=S(=O)(Cc1ccccc1)N1CCCCN2[C@H](C1)[C@H](c1ccc(-c3cncnc3)cc1)[C@@H]2CO | 33 | 1 | -26 | · | · | · | ·
Cc1noc(C)c1NC(=O)N(C)C[C@@H]1OCCCC[C@H](C)Oc2ccc(NS(=O)(=O)c3ccc(Cl)cc3)cc2C(=O)N([C@H](C)CO)C[C@@H]1C | -23 | -3 | -54 | · | · | · | ·
COc1ccc(S(=O)(=O)N2C[C@H](O)COC[C@@H]3O[C@H](CC(=O)NCc4ccc(Cl)c(Cl)c4)CC[C@H]32)cc1 | 144* | 2 | -11 | 71 | 20 | 24 | 64*
O=C(Nc1cccc(F)c1)N1C[C@H]2[C@@H](c3ccccc31)[C@H](CO)N2C(=O)C1CCOCC1 | -35 | 1 | -10 | · | · | · | ·
COc1cccc(-c2cnc3c(c2)C(=O)N([C@H](C)CO)C[C@H](C)[C@H](CN(C)Cc2cccc(C(F)(F)F)c2)O3)c1 | ? | 23 | -18 | 107* | 80 | 30 | 61*
C[C@@H]1CCCCO[C@@H](CN(C)Cc2ccc3c(c2)OCO3)[C@H](C)CN([C@@H](C)CO)C(=O)c2cc(NC(=O)Nc3cccc4ccccc34)ccc2O1 | ? | 15 | -72 | 104* | ? | 13 | 47*
COc1ccc(CN(C)C[C@H]2Oc3ccc(NS(=O)(=O)c4c(C)noc4C)cc3CC(=O)N([C@H](C)CO)C[C@@H]2C)cc1 | 106* | 8 | -28 | 83 | 50 | 2 | 15
COc1ccc(-c2ccc([C@H]3[C@H](C#N)N(C(=O)C4CCCC4)[C@H]3CO)cc2)cc1 | 100* | 2 | -26 | 91 | 52 | 17 | 20
CN(C)C(=O)c1ccc(-c2ccc([C@@H]3[C@H]4CN(C(=O)C5CCCC5)CC(=O)N4[C@H]3CO)cc2)cc1 | · | -11 | -34 | · | · | · | ·
COc1cccc(NC(=O)N(C)C[C@@H]2Oc3cc(-c4ccccc4F)ccc3S(=O)(=O)N([C@@H](C)CO)C[C@@H]2C)c1 | 87 | 8 | -60 | · | · | · | ·
C[C@H]1CN([C@@H](C)CO)C(=O)c2cc(-c3ccncc3)cnc2O[C@H]1CN(C)C(=O)C1CCC1 | 48 | · | 25 | · | · | · | ·
CO[C@@H]1CN(C)C(=O)c2cc(NC(=O)Nc3ccccc3F)ccc2OC[C@@H](C)N(CC2CC2)C[C@@H]1C | -14 | · | 4 | · | · | · | ·
SMILES | T cruzi growth-1 | C diff growth | Pf Dd2 growth | T cruzi growth-2 | T cruzi growth-3 | 3T3 cytotox | NIH3T3 tox 2
O=C(C[C@@H]1CC[C@H]2[C@@H](COC[C@@H](O)CN2C(=O)Nc2cc(Cl)cc(Cl)c2)O1)NCC1CC1 | · | 47 | -10 | · | · | · | ·
C[C@@H]1CCCCO[C@@H](CN(C)Cc2ccccc2)[C@@H](C)CN([C@H](C)CO)C(=O)c2cc(NC(=O)Nc3ccc4c(c3)OCO4)ccc2O1 | 43 | 2 | 36 | · | · | · | ·
C[C@H]1CCCCO[C@@H](CN(C)C(=O)c2ccccc2)[C@@H](C)CN([C@@H](C)CO)C(=O)c2cc(NC(=O)Nc3ccc(F)cc3)ccc2O1 | ? | -13 | -68 | 115* | 12 | 3 | 15
COc1ccc(-c2ccc3c(c2)[C@H]2[C@H](CCN2S(=O)(=O)C2=NC(C)C=N2)[C@@H](CO)N3C)cc1 (some centres undefined) | 101* | -5 | 15 | 104* | 106* | -16 | -26
C[C@@H]1CN([C@@H](C)CO)S(=O)(=O)c2ccc(-c3ccccc3)cc2O[C@H]1CN(C)Cc1ccccc1 | 84 | 12 | -66 | · | · | · | ·
CN(C)C(=O)c1cccc(-c2ccc([C@@H]3[C@@H](CO)N4CCCCN(CCC(F)(F)F)C[C@@H]34)cc2)c1 | 58 | -6 | -7 | · | · | · | ·
O=C(Cc1ccccc1)N1CC[C@@H]2[C@H]1c1cc(-c3cccc(F)c3)ccc1N[C@@H]2CO | 90 | 4 | -27 | · | · | · | ·
CO[C@H]1CN(C)C(=O)c2ccc(NC(=O)c3nc4ccccc4s3)cc2OC[C@@H](C)N(Cc2cccnc2)C[C@H]1C | ? | -7 | -49 | 105* | 88 | 11 | 59*
CNC[C@H]1Oc2c(NC(=O)NC3CCCCC3)cccc2C(=O)N([C@H](C)CO)C[C@@H]1C | 27 | -2 | 1 | · | · | · | ·
COc1ccc2c3c(n(C)c2c1)[C@H](CO)N(C(=O)Nc1ccc(F)cc1)CC31CCN(C(=O)c2ccccc2F)CC1 | · | -7 | -68 | · | · | · | ·
